In PubChem BioAssay AID720555 (National Center for Advancing Translational Sciences (NCATS), 2013):
“And” between values parts separate entries of the source, which are not always exact repeats. Equal values may be shown once. Results filed as inconclusive are left out. A number with no mark means an inactive call. The source made the active and inactive calls. Calls come from the whole dose curve; as a rule, active = well fitted inhibition curve with a large enough effect; inconclusive = small, poorly fitted or top-dose-only effect; inactive = no such curve, though single readings can be large or run the other way.

What follows are compounds tested against RecQ-like DNA helicase BLM (Homo sapiens) (UniProt P54132) (assay: qHTS for Inhibitors of Bloom's syndrome helicase (BLM): Helicase DNA unwinding fluorescent orthogonal confirmatory assay for SAR). Conditions: fluorescence, orthogonal confirmation; series mostly up to 55.6 µM; activity change, negative = inhibition: at the top concentration.
Sequence of RecQ-like DNA helicase BLM (Homo sapiens) (P54132 whole entry, looked up): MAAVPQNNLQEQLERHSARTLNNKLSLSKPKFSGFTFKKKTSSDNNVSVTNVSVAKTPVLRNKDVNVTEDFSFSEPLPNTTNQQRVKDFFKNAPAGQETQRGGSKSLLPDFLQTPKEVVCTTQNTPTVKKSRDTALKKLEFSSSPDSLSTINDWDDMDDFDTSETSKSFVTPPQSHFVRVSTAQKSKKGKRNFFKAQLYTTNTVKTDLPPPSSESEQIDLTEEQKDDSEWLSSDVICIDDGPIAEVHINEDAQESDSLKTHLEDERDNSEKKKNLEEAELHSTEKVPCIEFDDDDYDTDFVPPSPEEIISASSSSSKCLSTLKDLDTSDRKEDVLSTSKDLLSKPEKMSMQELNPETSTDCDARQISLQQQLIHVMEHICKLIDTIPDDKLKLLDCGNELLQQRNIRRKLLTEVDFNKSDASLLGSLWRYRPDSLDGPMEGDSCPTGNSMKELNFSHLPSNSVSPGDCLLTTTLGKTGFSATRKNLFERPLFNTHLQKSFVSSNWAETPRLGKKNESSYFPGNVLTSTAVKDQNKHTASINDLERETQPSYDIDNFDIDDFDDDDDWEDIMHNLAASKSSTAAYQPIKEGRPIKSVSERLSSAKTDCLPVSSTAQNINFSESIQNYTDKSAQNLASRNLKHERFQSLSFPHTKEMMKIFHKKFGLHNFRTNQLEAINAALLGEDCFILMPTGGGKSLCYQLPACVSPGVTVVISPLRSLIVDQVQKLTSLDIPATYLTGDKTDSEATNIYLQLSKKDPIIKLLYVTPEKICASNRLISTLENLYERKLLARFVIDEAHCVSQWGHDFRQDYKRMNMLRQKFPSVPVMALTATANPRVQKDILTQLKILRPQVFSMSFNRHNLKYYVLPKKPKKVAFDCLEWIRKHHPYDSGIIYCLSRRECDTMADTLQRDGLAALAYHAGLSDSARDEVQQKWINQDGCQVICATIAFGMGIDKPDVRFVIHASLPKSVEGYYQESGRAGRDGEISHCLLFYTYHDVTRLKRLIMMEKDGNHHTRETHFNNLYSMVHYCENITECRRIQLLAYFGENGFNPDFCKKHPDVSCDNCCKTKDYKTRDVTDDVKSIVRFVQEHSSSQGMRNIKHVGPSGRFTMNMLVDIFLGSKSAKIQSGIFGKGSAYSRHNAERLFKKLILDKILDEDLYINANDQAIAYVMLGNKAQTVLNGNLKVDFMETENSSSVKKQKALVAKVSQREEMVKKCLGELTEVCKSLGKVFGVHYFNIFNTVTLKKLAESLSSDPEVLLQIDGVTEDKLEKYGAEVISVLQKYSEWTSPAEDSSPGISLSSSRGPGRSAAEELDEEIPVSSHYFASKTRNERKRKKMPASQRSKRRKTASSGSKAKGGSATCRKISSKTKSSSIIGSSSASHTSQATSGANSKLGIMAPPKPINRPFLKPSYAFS
Procedure, shortened: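 Purified BLM unwound a fluorescently labelled DNA substrate at room temperature in pH 7.5 Tris buffer with 2mM ATP and 2mM MgCl2. Products were resolved on native 15% gels. Loss of single-stranded product band, normalised to no-inhibitor and no-enzyme controls, indicates inhibition.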

Row | Structure (SMILES) | activity change, negative = inhibition | Potency
1 | O=C(Nc1ccc2ccccc2c1)Nc1nnc(-c2ccc(F)cc2)s1 | -1.89% | 
2 | O=C(Nc1ccc(Br)c(Br)c1)Nc1nnc(-c2cccnc2)s1 |  | 3.55 µM (active)
3 | O=C(Nc1ccc(F)c(C(F)(F)F)c1)Nc1cccc(-c2ccncc2)n1 |  | 4.47 µM (active)
4 | S=C(Nc1ccc(Cl)c(Cl)c1)Nc1nnc(-c2ccncc2)o1 | 1.29% | 
5 | CCOc1ccc(NC(=O)Nc2ccc(-c3nc4ccccc4[nH]3)cc2)cc1 | -5.73% | 
6 | O=C(Nc1ccc2c(c1)OCCO2)Nc1nnc(-c2ccncc2)s1 | 8.77% | 
7 | N#Cc1cc(NC(=O)Nc2nnc(-c3ccncc3)s2)ccc1-c1cn[nH]c1 |  | 1.58 µM (active) and 7.08 µM (active)
8 | O=C(Nc1ccc(Cl)c(Cl)c1)Nc1nnc(-c2cccnc2)s1 |  | 3.55 µM (active)
9 | O=C(Nc1ccc(-c2cn[nH]c2)cc1)Nc1nnc(-c2ccncc2)s1 |  | 31.6 µM (active)
10 | COc1ccc(-c2nnc(NC(=O)Nc3ccc4ccccc4c3)s2)cc1OC | -6.42% | 
11 | O=C(Nc1ccc(Cl)c(Cl)c1)Nc1ccc(-c2ccncc2)s1 | 5.54% [at 53.6 µM] | 
12 | O=C(Nc1nnc(-c2ccncc2)s1)Nc1ccc(Cl)c2ccccc12 |  | 14.1 µM (active)
13 | O=C(Nc1ccc(F)nc1)Nc1nnc(-c2ccncc2)s1 |  | 22.4 µM (active)
14 | O=C(Nc1ccc(Cl)c(Cl)c1)Nc1nc(-c2ccncc2)cs1 |  | 28.2 µM (active)
15 | CC(=O)c1ccc(NC(=O)Nc2nnc(-c3ccncc3)s2)cc1 | 3.44% | 
16 | O=C(Nc1ccc2ccccc2c1)Nc1nnc(-c2ccc(O)cc2)s1 | 2.72% | 
17 | O=C(Nc1nnc(-c2ccncc2)s1)Nc1ccc(Cl)cc1Cl |  | 31.6 µM (active)
